Results: PubChem BioAssay (NCATS)
Activity calls are given as the source filed them. How the calls were made is not given here.

system: HIV-1 nucleocapsid protein NCp7 (binding to TG oligonucleotide); experiment: HIV Nucleocapsid (AID 346); settings: HIV-1 NC / fluorescein-TGTGTGTG probe, fluorescence polarization;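 further: potency is for inhibitors that block NC binding and lower polarization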
Outline: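 Inhibition of nucleocapsid binding to single-stranded 5'-TGTGTGTG probe (10 nM) was measured by fluorescence polarization after 1 hr at room temperature with 100 nM protein under high-salt, zinc-containing, reducing conditions.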
Potency means the concentration at half of the fitted maximal effect.

Structure (SMILES)	Potency
CN1CCC2(CC1)CCN(C(=O)c1cc(C(F)(F)F)cc(C(F)(F)F)c1)CC2	> 20 µM (inactive)
CS(=O)(=O)Nc1cccc(-c2ccc3ncnc(N4CCOCC4)c3c2)c1	> 20 µM (inactive)
N#Cc1ccc(CN2CCCC3(CCN(S(=O)(=O)c4ccccc4)CC3)C2)cc1	> 20 µM (inactive)
COc1ccc(Oc2ncc3nc(C)c(=O)n(-c4ccc(OC)cc4)c3n2)cc1	> 20 µM (inactive)
O=C(c1ccco1)N1CCC2(CCN(Cc3cc(C(F)(F)F)cc(C(F)(F)F)c3)CC2)CC1	> 20 µM (inactive)
COc1ccc2[nH]cc(CCNc3cc(-c4cccc(C#N)c4)ncn3)c2c1	> 20 µM (inactive)
O=S(=O)(c1ccccc1)N1CCC[C@@]2(CCN(c3ccccc3)C2)C1	> 20 µM (inactive)
COC(=O)N1CCC2(CCCN(c3ccc(-c4ccccc4)cc3)C2)CC1	> 20 µM (inactive)
Cc1ccccc1-c1ccc2ncnc(NCCN3CCOCC3)c2c1	> 20 µM (inactive)
COCCn1c(=O)c(-c2cccc(C#N)c2)nc2cnc(Nc3ccccc3)nc21	5.18 µM (active)
CN1CCN(c2nc(-c3ccc4c(c3)OCO4)nc3ccccc23)CC1	> 20 µM (inactive)
COc1ccc(C(=O)N2CCC[C@@]3(CCN(C(=O)NC(C)C)C3)C2)cc1	> 20 µM (inactive)
COc1ccc(-c2nc3cnc(N4CCNCC4)nc3n(CCC#N)c2=O)cc1	> 20 µM (inactive)
CC(=O)NCCNc1cc(-c2ccccc2C)ncn1	> 20 µM (inactive)
COc1ccc(CNc2cc(-c3ccccc3C)ncn2)c(OC)c1	> 20 µM (inactive)
O=C(c1ccco1)N1CCC2(CCCN(Cc3ccccc3)C2)CC1	> 20 µM (inactive)
O=S(=O)(c1ccccc1)N1CCC2(CC1)CN(C(c1ccccc1)c1ccccc1)C2	> 20 µM (inactive)
Cc1cnc(CNc2nc(-c3ccccc3C)nc3ccccc23)cn1	> 20 µM (inactive)
CN1CCN(c2ncc3ncc(=O)n(C[C@H]4CCCO4)c3n2)CC1	> 20 µM (inactive)
Cn1cccc1C(=O)N1CCC2(CCN(C(=O)Nc3cccc(C#N)c3)CC2)CC1	> 20 µM (inactive)

Structure (SMILES)	Potency
COCCn1c(=O)c(-c2cccc(C#N)c2)nc2cnc(Oc3ccc(OC)cc3)nc21	> 20 µM (inactive)
COc1ccc(Oc2ncc3nc(CCc4ccccc4)c(=O)n(C[C@H]4CCCO4)c3n2)cc1	> 20 µM (inactive)
Cc1ccccc1-c1cc(N2CCNCC2)ncn1	> 20 µM (inactive)
O=C(c1cc(C(F)(F)F)cc(C(F)(F)F)c1)N1CCC2(CC1)CN(c1ccccn1)C2	> 20 µM (inactive)
COc1ccccc1CCn1c(=O)c(-c2ccccc2)nc2cncnc21	> 20 µM (inactive)
O=C(c1ccncc1)N1CCC[C@@]2(CCN(c3ccccn3)C2)C1	> 20 µM (inactive)
COc1ccc(NC(=O)N2CC[C@@]3(CCCN(C(=O)c4ccncc4)C3)C2)cc1	> 20 µM (inactive)
CN1CCN(c2ncc3nc(-c4ccc(Cl)cc4)c(=O)n(C)c3n2)CC1	> 20 µM (inactive)
CN1CCN(c2ncc3ncc(=O)n(C4CC4)c3n2)CC1	> 20 µM (inactive)
CN(C)c1ncc2nc(CCc3ccccc3)c(=O)n(Cc3cccs3)c2n1	> 20 µM (inactive)
CN(C)c1ncc2nc(-c3ccc(Cl)cc3)c(=O)n(Cc3cccs3)c2n1	> 4 µM (inactive)
N#Cc1cccc(NC(=O)N2CC[C@@]3(CCCN(S(=O)(=O)c4ccccc4)C3)C2)c1	> 20 µM (inactive)
COc1ccc(NC(=O)N2CCC3(CC2)CCN(S(=O)(=O)c2ccccc2)CC3)cc1	> 20 µM (inactive)
COC(=O)N1CCC2(CCCN(Cc3cc(C(F)(F)F)cc(C(F)(F)F)c3)C2)CC1	> 20 µM (inactive)
Cc1noc(C)c1-c1ccc2ncnc(N3CCN(C)CC3)c2c1	> 20 µM (inactive)
COc1ccccc1CNc1cc(-c2ccccc2CN(C)C)ncn1	> 20 µM (inactive)
O=S(=O)(c1ccccc1)N1CCC2(CCCN(Cc3ccccc3)C2)CC1	> 20 µM (inactive)
O=S(=O)(c1ccccc1)N1CCC[C@@]2(CCN(Cc3nccs3)C2)C1	> 20 µM (inactive)
COc1ccc2[nH]cc(CCNc3nc(-c4ccc(N(C)C)cc4)nc4ccccc34)c2c1	> 20 µM (inactive)
